In PubChem BioAssay:
Activity calls are given as the source filed them. Unless noted, no rule for the calls is given here.

Legend:
[1] = compound effects on lung adenocarcinoma cell viability – A549, calcein-AM fluorescence, 48 h, basal, profiling panel (AID 1162); conditions: higher = more signal; also: test concentration not given here
[2] = compound effects on differentiated 3T3-L1 adipocyte viability – cell-based, 3T3-L1 adipocytes, calcein-AM fluorescence, 48 h, basal, profiling panel (AID 1163); conditions: 3T3-L1 adipocytes viability, higher = more signal; also: test concentration not given here
[3] = compound effects on hepatocellular carcinoma cell viability – HepG2, calcein-AM fluorescence, 48 h, basal, profiling panel (AID 1164); conditions: higher = more signal; also: test concentration not given here
[4] = compound effects on multiple myeloma cell viability – MM1S, calcein-AM fluorescence, 48 h, basal, profiling panel (AID 1165); conditions: higher = more signal; also: test concentration not given here
[5] = calcein-AM signal in unstimulated myeloma cells – cell-based, calcein-AM fluorescence, 48 h, PK04 Diversity Set, profiling panel (AID 1166); conditions: RPMI8226 myeloma viability, higher = more signal;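 also: cells grown under basal conditions without added stimulus; test concentration not given here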
[6] = JC-1 mitochondrial signal, unstimulated HepG2 cells – cell-based, JC-1 fluorescence, 24 h, 100 nL compound, profiling panel (AID 1167); conditions: HepG2 mitochondrial potential, higher = more signal; also: test concentration not given here
[7] = JC-1 mitochondrial signal, unstimulated adipocytes – cell-based, JC-1 fluorescence, 3T3-L1 adipocytes, 24 h, 100 nL compound, profiling panel (AID 1168); conditions: JC-1 mitochondrial fluorescence, higher = more signal, called active from +8 up or from −8 down; also: test concentration not given here
[8] = JC-1 mitochondrial signal, unstimulated myeloma cells – cell-based, JC-1 fluorescence, RPMI8226, 24 h, 100 nL compound, profiling panel (AID 1169); conditions: JC-1 mitochondrial potential fluorescence, higher = more signal; also: test concentration not given here
[9] = JC-1 mitochondrial signal, unstimulated MM1S myeloma – cell-based, JC-1 fluorescence, 24 h, 100 nL compound, profiling panel (AID 1170); conditions: MM1S mitochondrial potential, higher = more signal; also: test concentration not given here
[10] = resazurin metabolic signal in A549 cells – cell-based, resazurin fluorescence, 24 h, PK04 Diversity Set, profiling panel (AID 1171); conditions: A549 viability, higher = more signal, called active from +8 up or from −8 down; also: test concentration not given here
[11] = resazurin metabolic signal in HepG2 cells – cell-based, resazurin fluorescence, 24 h, PK04 Diversity Set, profiling panel (AID 1172); conditions: HepG2 viability, higher = more signal; also: test concentration not given here
[12] = budding yeast growth changes without added modifier – OD600, strain BY4716, 24 h, basal condition, primary screen (AID 1173); conditions: S. cerevisiae BY4716 growth, OD600, 24 h; higher = more signal, called active from +8 up or from −8 down
[13] = viability profiling in MM1S myeloma cells – cell-based, resazurin fluorescence, basal, 24 h, PK04 Diversity Set, profiling panel (AID 1174); conditions: higher = more signal, called active from +8 up or from −8 down; also: test concentration not given here
[14] = target: Dihydroorotate dehydrogenase (quinone), mitochondrial (Plasmodium falciparum (isolate 3D7)) (UniProt Q08210); assay: inhibition of P. falciparum DHODH – biochemical, C-terminal His tag, absorbance 600 nm, primary screen (AID 1175); conditions: PfDHODH enzyme, DCIP absorbance 600 nm; higher = more signal, called active from +8 up or from −8 down;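 also: recombinant parasite enzyme with a five histidine tag at its C terminus; test concentration not given here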
[15] = inhibition of PAO1 biofilm formation – strain PAO1, LB-PBS medium, absorbance 600 nm, primary screen (AID 1176); also: test concentration not given here; conditions: P. aeruginosa PAO1 growth/biofilm, A600, 12 h; higher = more signal
[16] = growth modulation of vineyard yeast isolate – strain RM11-1a, OD600, basal, 24 h, primary screen (AID 1177);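 also: cultures grown under basal conditions with no added stressor; test concentration not given here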; conditions: S. cerevisiae RM11-1a growth, OD600, 24 h; higher = more signal, called active from +8 up or from −8 down
[17] = growth of efflux-deficient E. coli DRC39 – strain DRC39, OD650, 24 h, E. coli filamentation inducers, primary screen (AID 1178);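 also: growth measured as culture turbidity by optical density at 650 nm; test concentration not given here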; conditions: E. coli DRC39 acrAB, higher = more signal, called active from +8 up or from −8 down
[18] = growth of efflux-deficient E. coli DRC39 – strain DRC39, OD650, 48 h, E. coli filamentation inducers, primary screen (AID 1179);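 also: screen aims at cell division blockers that make cells filament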; conditions: E. coli DRC39 delta-acrAB growth, higher = more signal, called active from +8 up or from −8 down
[19] = viability profiling in RPMI8226 myeloma cells – cell-based, resazurin fluorescence, basal, 24 h, PK04 Diversity Set, profiling panel (AID 1180); conditions: higher = more signal;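 also: RPMI8826 multiple myeloma cell line at 5000 cells per well; test concentration not given here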
[20] = target: E3 ubiquitin-protein ligase XIAP (Homo sapiens) (UniProt P98170); assay: small molecules binding XIAP protein – biophysical, small-molecule microarray, fluorescence 635 nm, primary screen (AID 1181); conditions: higher = more signal;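 also: score merges 667 nm emission and signal to noise over triplicate slides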
E3 ubiquitin-protein ligase XIAP (Homo sapiens), sequence (P98170 whole entry, looked up): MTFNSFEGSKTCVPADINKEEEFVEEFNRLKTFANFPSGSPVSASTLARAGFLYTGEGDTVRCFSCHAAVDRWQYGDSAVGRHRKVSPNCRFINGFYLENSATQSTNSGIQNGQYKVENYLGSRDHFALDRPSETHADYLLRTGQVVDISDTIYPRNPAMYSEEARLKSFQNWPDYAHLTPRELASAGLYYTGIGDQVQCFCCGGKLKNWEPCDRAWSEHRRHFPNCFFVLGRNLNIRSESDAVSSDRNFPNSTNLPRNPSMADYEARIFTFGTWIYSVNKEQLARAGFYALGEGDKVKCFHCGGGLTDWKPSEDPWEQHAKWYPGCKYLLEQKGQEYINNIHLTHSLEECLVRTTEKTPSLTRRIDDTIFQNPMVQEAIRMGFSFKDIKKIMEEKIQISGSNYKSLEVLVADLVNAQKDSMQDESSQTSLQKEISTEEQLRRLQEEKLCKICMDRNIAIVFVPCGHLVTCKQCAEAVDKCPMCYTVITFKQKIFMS

Dihydroorotate dehydrogenase (quinone), mitochondrial (Plasmodium falciparum (isolate 3D7)), sequence (Q08210 whole entry, looked up): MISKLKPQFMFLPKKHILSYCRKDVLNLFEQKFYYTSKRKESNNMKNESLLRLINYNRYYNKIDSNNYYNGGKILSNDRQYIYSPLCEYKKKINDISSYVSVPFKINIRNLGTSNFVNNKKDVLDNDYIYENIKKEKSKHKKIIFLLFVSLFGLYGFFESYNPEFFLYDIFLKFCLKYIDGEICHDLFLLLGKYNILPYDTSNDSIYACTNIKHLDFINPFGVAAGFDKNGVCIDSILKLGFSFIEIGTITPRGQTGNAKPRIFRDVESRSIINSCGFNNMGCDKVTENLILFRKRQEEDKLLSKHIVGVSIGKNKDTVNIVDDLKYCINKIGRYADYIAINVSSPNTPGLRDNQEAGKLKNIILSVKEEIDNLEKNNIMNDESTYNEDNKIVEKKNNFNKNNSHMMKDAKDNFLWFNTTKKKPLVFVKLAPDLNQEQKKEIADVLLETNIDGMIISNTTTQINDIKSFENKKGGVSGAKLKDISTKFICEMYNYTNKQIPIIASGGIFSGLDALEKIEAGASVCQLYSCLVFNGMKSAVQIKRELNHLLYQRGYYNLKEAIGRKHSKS

SMILES	z-score [1]	z-score [2]	z-score [3]	z-score [4]	z-score [5]	z-score [6]	z-score [7]	z-score [8]	z-score [9]	z-score [10]	z-score [11]	z-score [12]	z-score [13]	composite z-score [14]	z-score [15]	z-score [16]	z-score [17]	z-score [18]	z-score [19]	composite z-score [20]
Cc1ccc(S(=O)(=O)N2[C@@H](c3ccccc3)C(C(=O)O)=C[C@H]2C(C)(C)C)cc1	-0.756	-0.625	-0.558	0.611	-0.711	-0.747	-0.465 (inactive)	-0.369	-0.953	-1.11 (inactive)	-0.809	-0.535 (inactive)	-0.912 (inactive)	0.0392 (inactive)	0.257 (inactive)	-1.13 (inactive)	-0.773 (inactive)	-0.0408 (inactive)	-2.03	-0.18
CC[C@@H]1C=C(C(=O)O)[C@H](c2cccc(Cl)c2)N1S(=O)(=O)c1ccc(C)cc1	-0.0107	-0.762	0.223	0.126	0.0221	-0.743	-0.41 (inactive)	-0.623	-0.343	-0.628 (inactive)	-0.722	-0.423 (inactive)	-0.869 (inactive)	-0.831 (inactive)	-0.184 (inactive)	-0.285 (inactive)	-0.647 (inactive)	-0.55 (inactive)	-1.89	1.12
COC(=O)[C@@]1(Cc2ccccc2)[C@H]2c3cc(C(=O)N(C)C)n(CCF)c3C[C@H]2CN1C(=O)c1ccccc1	-1.23	-0.386	-0.561	0.258	-0.57	0.376	-0.874 (inactive)	0.328	-0.294	-0.818 (inactive)	-0.537	1.34 (inactive)	-0.878 (inactive)	0.288 (inactive)	0.715 (inactive)	0.155 (inactive)	-0.407 (inactive)	0.0857 (inactive)	-0.329	0.0635
COC(=O)C(CC#Cc1ccc2c(c1)[C@]1(C(=O)N2)[C@H](c2ccc(OCCO)cc2)N2[C@H](c3ccccc3)[C@H](c3ccccc3)OC(=O)[C@H]2[C@@H]1C(N)=O)C(=O)OC	-0.729	0.251	-0.188	-2.2	-1.68	-0.68	0.81 (inactive)	-1.12	-0.927	-0.0032 (inactive)	-0.156	1.17 (inactive)	-0.551 (inactive)	-1.24 (inactive)	2.88 (inactive)	2.32 (inactive)	0.448 (inactive)	0.287 (inactive)	-1.43	0.13
C[C@]1(C(=O)NCC(F)(F)F)c2ccccc2C(=O)N(Cc2cc(C(F)(F)F)cc(C(F)(F)F)c2)[C@H]1c1ccc(CO)cc1	1.82	0.441	1.51	0.24	1.11	1.23	0.436 (inactive)	0.412	0.0741	0.476 (inactive)	0.373	-0.234 (inactive)	1.2 (inactive)	-0.954 (inactive)	0.5 (inactive)	0.507 (inactive)	0.712 (inactive)	0.827 (inactive)	1.13	-0.0099
COC(=O)[C@@]1(Cc2ccc(F)cc2)[C@H]2c3cc(C(=O)N4CCCC4)n(Cc4ccc(C(F)(F)F)nc4)c3C[C@H]2CN1C(=O)c1ccccc1	-0.29	0.585	-1.06	-2.08	-1.37	1.69	-0.439 (inactive)	-0.799	-0.873	0.052 (inactive)	-0.213	1.12 (inactive)	-1.23 (inactive)	-0.456 (inactive)	-0.691 (inactive)	1.09 (inactive)	-0.83 (inactive)	0.0871 (inactive)	-1.11	0.153
CC(C)(C)OC(=O)N1[C@@H](C=C(Br)Br)COC1(C)C	0.4	0.46	1.32	-0.255	-0.639	0.175	1.2 (inactive)	-0.187	0.548	-1.4 (inactive)	0.373	-4.13 (inactive)	0.0757 (inactive)	-1.74 (inactive)	-0.677 (inactive)	-1.65 (inactive)	0.559 (inactive)	0.6 (inactive)	-0.673	0.0335
CCCC[C@@H](O)C1=C(C)Cn2c(=O)n(-c3ccccc3)c(=O)n2[C@H]1CO	1.38	0.345	0.108	0.548	0.617	0.372	0.276 (inactive)	-0.347	-0.804	-1.16 (inactive)	-0.256	-1.82 (inactive)	-0.0268 (inactive)	-1.06 (inactive)	0.413 (inactive)	-1.88 (inactive)	0.514 (inactive)	0.715 (inactive)	-0.0486	-0.249
CCCCCN1CC=CC23O[C@@H]4/C=C\CCCOC(=O)C4[C@H]2C(=O)N(CCCCCO)[C@@H]3C1=O (stereo not given in full)	0.386	1.96	-0.216	0.281	1.13	-0.116	1.24 (inactive)	-0.21	-0.235	0.844 (inactive)	0.809	-1.17 (inactive)	1.33 (inactive)	-0.869 (inactive)	0.0962 (inactive)	-1.08 (inactive)	0.279 (inactive)	-0.0568 (inactive)	1.33	0.165
CN1C2C=C(c3ccc(CO)cc3)C(C3C(=O)N(C(N)=O)C(=O)C32)C1C1CC1 (stereo not given)	-0.497	0.0457	-0.157	0.341	-0.773	-0.391	-0.242 (inactive)	-0.482	0.326	0.182 (inactive)	-0.41	1.31 (inactive)	-0.611 (inactive)	0.437 (inactive)	0.354 (inactive)	0.718 (inactive)	0.0605 (inactive)	0.213 (inactive)	-0.641	-0.0745
O=C1NC(=O)C2C1C=CC(C(O)C1CCCCC1)N2Nc1ccccn1 (stereo not given)	-1.05	-0.608	-0.484	-0.0776	-0.76	-1.45	-0.894 (inactive)	-0.573	-0.9	-0.606 (inactive)	-0.864	0.876 (inactive)	-1.27 (inactive)	0.583 (inactive)	2.68 (inactive)	0.209 (inactive)	-1.02 (inactive)	-0.286 (inactive)	-1.33	-0.0663
COC(=O)[C@@]1(Cc2ccc(F)cc2)[C@H]2c3cc(C(=O)N4CCCC4)n(CCc4c[nH]c5cc(F)ccc45)c3C[C@H]2CN1C(=O)c1ccccc1	-0.767	-0.0351	0.194	-0.234	-1.37	2.18	-1.2 (inactive)	-0.449	-1.21	0.339 (inactive)	0.182	1.7 (inactive)	-0.0568 (inactive)	-0.362 (inactive)	-0.815 (inactive)	0.335 (inactive)	-0.426 (inactive)	-0.55 (inactive)	-0.162	0.0535
CN1C(=O)C2CC=C(C3=CCO[C@@H]3[C@H]3CCCN3S(=O)(=O)c3ccccc3[N+](=O)[O-])CC2C1=O (stereo not given in full)	-0.477	0.102	0.302	-0.355	-0.0289	-1.25	-0.655 (inactive)	-0.12	-0.242	0.47 (inactive)	0.277	0.175 (inactive)	-0.354 (inactive)	-0.912 (inactive)	0.425 (inactive)	0.0123 (inactive)	0.527 (inactive)	0.189 (inactive)	0.0213	-0.187
COC(=O)C1=CC(CCCO)=CC(c2ccc(CN3CCCC3)cc2)N(C)C=C1C(=O)OC (stereo not given)	0.71	-0.0962	0.204	0.608	0.433	0.91	0.735 (inactive)	0.173	-0.537	-0.632 (inactive)	0.407	0.0335 (inactive)	-0.381 (inactive)	-1.58 (inactive)	0.543 (inactive)	0.326 (inactive)	0.98 (inactive)	1.32 (inactive)	0.154	-0.153
CCCCCCc1nc(Cc2cc(OC)c(OC)c(OC)c2)c(C)c2c1[Si](C(C)C)(C(C)C)OC2	0.106	0.986	-0.348	0.286	-3.41	4.95	0.835 (inactive)	-0.651	0.0845	0.504 (inactive)	-0.422	-0.944 (inactive)	0.328 (inactive)	-3.29 (inactive)	0.055 (inactive)	-0.599 (inactive)	1.4 (inactive)	0.707 (inactive)	0.556	0.146
COc1ccc([Si](C)(C)[C@@H]2[C@@H](CC(=O)N(CCO)Cc3ccccc3)O[C@]3(C(=O)N(Cc4cccc(I)c4)c4ccccc43)[C@H]2C)cc1	-1.09	1.05	-1.59	-2.55	-4.25	0.198	1.5 (inactive)	-1.2	-1.68	-2.97 (inactive)	-2.2	-0.142 (inactive)	-3.25 (inactive)	0.704 (inactive)	1.51 (inactive)	2.64 (inactive)	-0.335 (inactive)	-0.795 (inactive)	-2.96	0.236
CN(C)CCCCCCNC(=O)[C@@H]1C[C@@H]2C(=O)N[C@@H](CCCC[N+](C)(C)C)C(=O)N2[C@@H]1c1cccc(OCCO)c1	-0.188	-0.015	0.413	0.232	0.799	1.37	-0.225 (inactive)	-0.567	0.0992	-0.646 (inactive)	0.473	-0.834 (inactive)	0.349 (inactive)	-2.9 (inactive)	0.0472 (inactive)	-1.75 (inactive)	1.03 (inactive)	1.62 (inactive)	-0.0472	0.141
COCCOC(=O)N1C(=O)[C@@]2(c3cc(C#CCC(C(=O)OC)C(=O)OC)ccc31)[C@H](C(N)=O)[C@H]1C(=O)O[C@H](c3ccccc3)[C@H](c3ccccc3)N1[C@@H]2c1ccccc1OCCO	1.3	1.27	0.645	-2.97	-3.48	0.142	1.83 (inactive)	-0.79	-1.62	-0.175 (inactive)	-0.0131	-0.65 (inactive)	-1.99 (inactive)	-7.07 (inactive)	3.05 (inactive)	-0.243 (inactive)	0.664 (inactive)	1.42 (inactive)	-5.51	0.231
